The source of these data is PubChem BioAssay AID1851 (National Center for Advancing Translational Sciences (NCATS), 2009).

Broadly, the AC50 is the concentration giving half of the maximal activity seen.

Hit rate of the full screen: of about 16,000 compounds, about 2,600 (16%) were called active. Inconclusive results (about 20%) are left out. These entries were drawn from the full list. Values without a mark were called inactive. The call rests on the fitted dose curve; in most records, active means well fitted curve in the direction sought with a large enough effect; inconclusive means small, poorly fitted or top-dose-only effect, or effect the other way; inactive means no such curve, though single readings can be large or run the other way.
On the % scale 0 is the no-effect control and ±100 the full control effect.

For this assay, the target named is Cytochrome P450 2D6 (Homo sapiens) (UniProt P10635). Description: Cytochrome panel assay with activity outcomes. The conditions noted are these: recombinant CYP, pro-luciferin dealkylation, luminescence, p450-cyp2d6; series mostly up to 57.1 µM; activity, negative = inhibition: at the top concentration.
Cytochrome P450 2D6 (Homo sapiens), sequence (P10635 whole entry, looked up): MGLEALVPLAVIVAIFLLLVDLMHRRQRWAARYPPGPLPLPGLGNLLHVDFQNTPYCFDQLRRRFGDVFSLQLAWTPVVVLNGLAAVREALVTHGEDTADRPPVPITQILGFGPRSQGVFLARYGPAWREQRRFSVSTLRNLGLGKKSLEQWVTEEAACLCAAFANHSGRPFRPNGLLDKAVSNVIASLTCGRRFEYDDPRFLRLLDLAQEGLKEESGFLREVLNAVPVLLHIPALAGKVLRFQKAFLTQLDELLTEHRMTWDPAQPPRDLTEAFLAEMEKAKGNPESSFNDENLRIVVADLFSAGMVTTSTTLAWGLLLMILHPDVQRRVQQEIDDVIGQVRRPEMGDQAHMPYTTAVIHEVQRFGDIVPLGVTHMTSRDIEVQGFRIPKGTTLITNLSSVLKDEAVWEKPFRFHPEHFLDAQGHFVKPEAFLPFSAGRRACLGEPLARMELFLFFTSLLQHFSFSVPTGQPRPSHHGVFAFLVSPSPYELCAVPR
As for `CCCCC1CC(/C(C)=N/NC(N)=O)OC1=O` (stereo unspecified), the AC50 result was “inactive”.
Take `CC(C)NC(=O)N1CCCC2(CCN(C(=O)c3cc(C(F)(F)F)cc(C(F)(F)F)c3)CC2)C1`: the “activity, negative = inhibition” value was -0.937%.
Take `COc1ccc(CCNC(=O)Cn2cnc3c2c(=O)n(C)c(=O)n3C)cc1OC`: the “activity, negative = inhibition” value is 2.41%.
As for `C/C(CCN1CCc2nc(-c3ccccc3)c(-c3ccccc3)cc2C1)=N\OC[C@@H](C)[C@H](OCc1ccccc1)C(C)C`, the activity, negative = inhibition is 13.5% [at 11.4 µM].
The same measure, in the same setting: in the case of `O=c1onc2cnc3ccccc3n12` it was 5.31%; in that of `CC(=O)[C@@H]1CC[C@@H]2[C@@H]3C[C@H](C)C4=CC(=O)CC[C@@]4(C)[C@H]3[C@H](O)C[C@]21C`, -5.2% [at 25.6 µM].
In the case of `O=C(c1ccco1)N1CCC[C@@]2(CCN(C(c3ccccc3)c3ccccc3)C2)C1`, the AC50 was 3.16 µM (active).
Regarding `Cn1cnc([N+](=O)[O-])c1Sc1nc(N)nc2c1ncn2Cc1ccccc1`, the activity, negative = inhibition is 15.1% [at 11.4 µM].
`O=C(OCc1nc2ccccc2s1)c1ccc(Br)s1`: the “activity, negative = inhibition” value is -15.7%.
As for `CCn1c(SCC(=O)c2ccc3ccccc3c2)nnc1-c1cccs1`, the AC50 is 14.1 µM (active).
Turning to `CC(C)C(=O)Cc1ccc2ccccc2n1`, the activity, negative = inhibition is 5.06% [at 11.4 µM].
On to `COC(=O)C(C)Sc1nc2c(cnn2-c2ccc(C)cc2)c(=O)[nH]1` (stereo unspecified), for which the “activity, negative = inhibition” value is 7.04%.
As for `COc1cc(/C=C(/NC(=O)c2ccccc2)C(=O)Nc2ccccc2)c([N+](=O)[O-])cc1OC`, the “activity, negative = inhibition” value was -7.54%.
With `CCOCC(=O)Nc1cc(C(=O)Nc2cccc(C)c2C)ccc1Cl`, the AC50 entry is “inactive”.
Take `Cc1ccc(-n2nnnc2SCC(=O)NNC(=O)c2ccco2)c(C)c1`: the “activity, negative = inhibition” value is 21.1%.
As for `O=C1CCCN1CC(O)CS(=O)(=O)c1ccccc1` (stereo unspecified), the “activity, negative = inhibition” value is -0.283%.
As to `O=C(CSc1nnnn1C1CCCC1)Nc1ccc(F)cc1`, the AC50 was 14.1 µM (active).
As to `O=C(O)Cc1ccc2c(c1)N(S(=O)(=O)c1cccc(C(F)(F)F)c1)CC(C(=O)O)O2` (stereo unspecified), the “activity, negative = inhibition” value was 2.47%.
The same measure, in the same setting: in the case of `Cc1nc(N/N=C/c2ccccc2)nc(N(C)c2ccccc2)c1[N+](=O)[O-]` it was 4.53%.
`CCNC(=O)c1c(NC(C)=O)sc2c1CCCC2`: the “activity, negative = inhibition” value is 4.74%.
With `COC(=O)CSC1=C(C#N)C(c2cccc(F)c2)CC(=O)N1` (stereo unspecified), the “activity, negative = inhibition” value is -27.1%.
As to `CCCN1CNC(=S)N(c2cccc(C)c2C)C1`, the “activity, negative = inhibition” value is -4.4%.
`CCCn1nnc(NC(=O)c2ccc(-c3cccc(Cl)c3)o2)n1`: the “activity, negative = inhibition” value was -22.4%.
Consider `O=C(CSCc1ccccc1)Nc1cccc(C(=O)Nc2ccccc2C(=O)O)c1`, for which the AC50 entry is “inactive”.
Turning to `Cc1ccc(NC(=O)c2sc3nc[nH]c(=O)c3c2C)c(C)c1`, the “activity, negative = inhibition” value was -18.3%.
In the case of `COCCn1c(=O)c(-c2cn(C)c3ccccc23)nc2cnc(Oc3cccc(Cl)c3)nc21`, the “activity, negative = inhibition” value is 4.74%.
On the same count and under the same terms, in the case of `Cc1ccc(S(=O)(=O)N/N=C/c2cccn2-c2ccc(Cl)cc2)cc1` it was 3.13%.
As to `COCCn1c(=O)cnc2cnc(Oc3cccc(Cl)c3)nc21`, the “activity, negative = inhibition” value was -1.14%.
Consider `C[C@@H](C(=O)O)/C(=C/c1ccc2c(c1)OCO2)C(=O)O`, for which the activity, negative = inhibition is 14.3% [at 11.4 µM].
With `CCCOc1cccc(-c2cc(-c3n[nH]c(=S)n3CC)c3ccccc3n2)c1`, the AC50 is 6.31 µM (active).
Still for that read-out and setting: in the case of `CS(=O)(=O)N1CCC2(CCCN(C(c3ccccc3)c3ccccc3)C2)CC1` it was 5.01 µM (active).
As to `Cc1nn(Cc2c(F)c(F)c(F)c(F)c2F)c(C)c1NC(=O)c1cccc(COc2ccc(Cl)cc2)c1`, the “activity, negative = inhibition” value was -24.2%.
Consider `O=C(NC1CCCCC1)C1CC=CCC1C(=O)OCC(Cl)=C(Cl)Cl` (stereo unspecified), for which the “activity, negative = inhibition” value is -29.9%.
The same measure, in the same setting: in the case of `Cc1nc(SC2CC(=O)N(c3ccc([N+](=O)[O-])cc3)C2=O)nc2c1CCCC2` (stereo unspecified) it was -1.33%; in that of `COc1cccc(Nc2ncc3nc(-c4ccc(F)cc4)c(=O)n(CCC#N)c3n2)c1`, -3.04%.
Consider `CCc1c(O)c2c(c(O)c1C(C)=O)C(=O)c1c(cc(O)c(C(=O)O)c1C(=O)O)C2=O`, for which the activity, negative = inhibition is 0.869% [at 11.4 µM].
Regarding `CC(C)Cn1c(C(C)C)nc([N+](=O)[O-])c1S(=O)(=O)c1ccc(F)cc1`, the “activity, negative = inhibition” value is 18.2%.
As for `COc1cccc(-c2ccc3ncnc(Nc4ccccc4)c3c2)c1`, the “activity, negative = inhibition” value was -7.86%.
`Cc1ccnc(NCn2nnc3ccccc32)c1`: the “activity, negative = inhibition” value was -14.9%.
As for `CCNc1ncc2nc(-c3cccs3)c(=O)n(CCC#N)c2n1`, the AC50 is 1.26 µM (active).
Consider `COc1cccc(-c2nccc(NC3CCNCC3)n2)c1`, for which the “activity, negative = inhibition” value was -13.3%.
Same read-out and setting: in the case of `Cc1ccc2c(c1)C1(SCCS1)C(=O)N2` it was -11.7%; in that of `COC(=O)[C@@H]1C[C@H]1[C@@H](NC(=O)c1cc(C)on1)c1ccccc1`, -20.1%.
Regarding `CN(C)c1ccc(-c2cncnc2N(C)Cc2ccco2)cc1`, the AC50 was 12.6 µM (active).
On to `O=C(NCC1CCCO1)c1onc(CSc2ccccc2F)c1C(=O)O` (stereo unspecified), for which the “activity, negative = inhibition” value was 0.926%.
Take `O[C@@H](COc1cccc2ccccc12)CN1CCOCC1`: the activity, negative = inhibition was -5.64% [at 11.4 µM].
As to `O=C1C=C(Nc2nc(C(=O)O)cc(=O)[nH]2)c2ccccc2C1=O`, the activity, negative = inhibition was -6.72% [at 11.4 µM].
As for `N#CCCn1cc(/C=N/O)c(-c2ccc(Cl)cc2)n1`, the “activity, negative = inhibition” value was -23.4%.
As for `COC(=O)c1c(C)[nH]c(O)c1C=Nc1ccc(C(C)C)cc1`, the “activity, negative = inhibition” value is -5.18%.
On to `CC(C)C(=O)N[C@H]1CCCN1C(=O)/C=C\c1ccccc1`, for which the activity, negative = inhibition is -5.27% [at 11.4 µM].
Take `COc1ccc(S(=O)(=O)N2CCc3ccccc3C2)cc1OC`: the “activity, negative = inhibition” value was 26.5%.
Turning to `Cc1ccc(C)c(S(=O)(=O)NC(CC(C)C)C(=O)O)c1` (stereo unspecified), the “activity, negative = inhibition” value is 10.7%.
`COc1cc(CN2CCCCC2)cc2cc(C(=O)O)c(=O)oc12`: the activity, negative = inhibition was 4.16% [at 11.4 µM].
Same read-out and setting: in the case of `CC(C)(C[C@@]1(C)NC(=O)NC1=O)OCc1ccccc1` it was 1.81% [at 11.4 µM]; in that of `Cc1c(NC(=S)N/N=C/c2ccc(O)cc2)c(=O)n(-c2ccccc2)n1C`, 4.58%.
Turning to `Cc1ccccc1Oc1ccc(-c2nc(N)nc(N)n2)cc1`, the “activity, negative = inhibition” value was -15.2%.
Consider `Cc1ccccc1/C=C\C1=NCCN1`, for which the AC50 was 25.1 µM (active).
Regarding `CCN(CC)c1ccc2cc(C(C)=O)c(=O)oc2c1`, the “activity, negative = inhibition” value is -11%.
With `COc1ccccc1CN1CCC2(CC1)CCN(S(=O)(=O)c1ccccc1)CC2`, the AC50 is 0.158 µM (active).
Consider `Cc1cc(C(F)F)n2nc(C(=O)Nc3sc4c(c3C#N)CCC(C)C4)nc2n1` (stereo unspecified), for which the “activity, negative = inhibition” value was -32.8%.
As for `COc1cccc(C2=NOC(C(=O)Nc3cccnc3)C2)c1` (stereo unspecified), the AC50 is 11.2 µM (active).
